# Screening results deposited in PubChem BioAssay by The Scripps Research Institute Molecular Screening Center.
# A selection: hits, their analogues and other compounds. The true share with any hit is near 5.7%.
# DAX1 inh-1 – inhibits human nuclear receptor DAX1; P51843; HEK293 Gal4-DAX1 luciferase reporter, luminescence; inhibition, % at 6.75 µM; 0.99% of 340,000 active; AID 504766;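 active means inhibition above the mean over all tested compounds plus 3 SD, cut at about 4.2% in these data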;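 further: 0% = DAX1-transfected cells with DMSO and 100% = empty-vector control cells with DMSO; inhibition shows as a rise in luminescence from relieved DAX1 repression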
# AHR act – human AHR activation; P35869; AHR-responsive luciferase reporter cells, luminescence; activation, % at 5 µM; 2.5% of 320,000 active; in the data active means activation above about 47%;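 further: 0% = vehicle wells and 100% = reference agonist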
# ssDAF12 agonist – activates DAF-12 receptor from parasite S. stercoralis; 1% of 370,000 active; activation, % at 6.8 µM; HEK293 ssDAF-12/GRIP1 lit1-tk-luc reporter, luminescence; % of 3 µM dafachronic acid response;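 active means activation above the mean over all tested compounds plus 3 SD, cut at about 0.9% in these data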;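 further: 0% = DMSO-only wells and 100% = 3 µM delta7-dafachronic acid wells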
# DAX1 inh-2 – DAX1 (NR0B1) inhibition, primary screen; HEK293T StAR-luciferase reporter, SF-1/DAX-1 repression relief; inhibition, % at 6.8 µM; 1.1% of 370,000 active; AID 652010;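 active means inhibition above the mean over all tested compounds plus 3 SD, cut at about 3.6% in these data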;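 further: 0% = DAX-1 cells with DMSO and 100% = cells lacking DAX-1 with DMSO; higher inhibition means more luminescence from relief of DAX-1 repression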
# hcDAF-12 act – activates DAF-12 receptor from parasite H. contortus; HEK293 hcDAF-12 lit1-tk-luc reporter, luminescence; 0% DMSO, 100% Δ7-dafachronic acid; activation, % at 6.8 µM; 1.4% of 370,000 active;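 active means activation above the mean of all tested compounds plus 3 SD, cut at about 5.5% in these data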;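 further: 100% = response to 3 µM Δ7-dafachronic acid high control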
# hgDAF-12 ag – agonists of H. glycines DAF-12 nuclear receptor; HEK293 GAL4-hgDAF12 UAS-luciferase reporter, agonist luminescence; normalized to butyrate control; activation, % at 6.8 µM; 1.8% of 370,000 active; AID 687014;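 active means activation above a cutoff set at the mean of all screened compounds plus 3 SD, cut at about 10% in these data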;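 further: 0% = DMSO wells and 100% = sodium butyrate wells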
# An asterisk follows results filed as active; / = not tested or not shown.
SMILES,DAX1 inh-1,AHR act,ssDAF12 agonist,DAX1 inh-2,hcDAF-12 act,hgDAF-12 ag
Cc1cc(C)c2c(CN3CCC(C)CC3)cc(=O)oc2c1C,4.8*,11,-1,0,0,-1
COc1ccccc1CC(=O)NCC(c1ccco1)N1CCCCC1 (configuration not stated),4.6*,2,-2,1,-2,3
S=C(Nc1ccccc1)N1CCN(C/C=C/c2ccccc2)CC1,-1,2,-2,3.6*,-1,-4
O=C(NCc1cccs1)C1CCCN(C(=O)Nc2ccc(F)cc2)C1 (configuration not stated),0,-1,-1,0,-2,1
COc1ccccc1/C=C(/CC(=O)NCc1ccc2c(c1)OCO2)c1nc2ccccc2s1,-1,81*,1,0,4,1
CC1=C(C(N)=O)C(c2cccs2)n2nc(-c3cccc(Cl)c3)nc2N1 (configuration not stated),2,67*,/,/,/,/
CN1CCCN(C(=O)CN2C(=O)CC(C)(C)S(=O)(=O)c3ccccc32)CC1,/,/,0,1,-1,2
O=[N+]([O-])c1cccc(-n2nnnc2CNCc2ccccc2)c1,5.7*,-4,-2,-1,0,-2
Brc1ccc(C2=CC(c3ccco3)n3nnnc3N2)cc1 (configuration not stated),1,52*,0,0,2,2
COc1ccc(CCn2nc(C)c([N+](=O)[O-])c2C)cc1,1,-1,-1,4.2*,2,9
CCOc1ccc2nc(N3CCCC(C(=O)NCCCN4CCOCC4)C3)sc2c1 (configuration not stated),1,13,-1,3,4,4
COc1cc(-c2nc3ccccc3c(=O)n2N)cc(OC)c1OC,-2,16,5.7*,-1,-1,3
O=C(CC1CCCC1)NNC(=O)c1ccccc1O,4,/,1.3*,0,0,5
O=C(NCCn1cc(SCc2ccccc2F)c2ccccc21)c1c(F)cccc1F,1,18,-1,-2,0,-1
CCN(CC)c1ccc(/C=N/NC(=O)c2ccc3nc[nH]c3c2)cc1,-1,13,-1,0,-2,1
Cc1cccc(OC(C)C(=O)Nc2nc(-c3cccnc3)cs2)c1 (configuration not stated),0,/,-1,0,0,1
O=C(Nc1nc(-c2ccccc2)cs1)Nc1ccc(F)cc1F,4.7*,-6,-2,-2,-2,5
Cn1c(-c2ccccn2)[n+](C)c2ccccc21,0,1,-1,0,0,3
Nc1nc2nn(-c3ccccc3)nc2c(=O)[nH]1,1,3,-1,0,2,4
CCCC1(C(=O)O)NC(c2ccc(OC)cc2O)C2C(=O)N(c3ccc(OC)cc3)C(=O)C21 (configuration not stated),2,1,-1,0,1,3
CCOc1ccccc1N=CC1=C(O)CC(c2ccccc2)CC1=O (configuration not stated),1,20,-2,-1,0,-4
C=CCn1c(Cc2ccc(OCC)cc2)nnc1SCC(N)=O,3,-3,-2,-1,0,-1
C[C@@H](CN=[N+]=[N-])CN1CC[C@H](NC(=O)OCc2ccccc2)CCC1=O,0,-2,-1,0,-3,-2
Cc1ccc(NC2=CC(=O)CC(c3ccco3)C2)c(N)c1 (configuration not stated),3,21,1.6*,4,4,11*
CCCOC(=O)C1=C(C)NC2=C(C(=O)CCC2)C1c1cc(OC)ccc1OC (configuration not stated),0,2,-2,0,-1,0
SMILES,DAX1 inh-1,AHR act,ssDAF12 agonist,DAX1 inh-2,hcDAF-12 act,hgDAF-12 ag
O=c1[nH]ncc(N/N=C\c2cccnc2)c1Cl,5.2*,12,-1,0,0,0
Fc1ccc(-c2nc3ccc(Cl)cn3c2Cc2ccccc2)cc1,0,/,-1,1,0,6
Cc1ccc2nc(SCC(=O)Nc3cccc([N+](=O)[O-])c3)[nH]c2c1,1,89*,-2,-1,-2,1
COc1ccc2[nH]c(=O)c(CNc3ccc(C)cc3C)cc2c1,0,8,-2,1,2,1
COc1ccc2c(COC(=O)CC3Sc4ccccc4NC3=O)cc(=O)oc2c1 (configuration not stated),-1,11,0,0,3,5
O=C(N/N=C/c1ccc(O)cc1)c1nc(-c2ccccc2)n(-c2ccccc2)n1,-1,0,-2,0,-2,4
COc1cccc(/C=C2\CCC(C3CCCC3)C2=O)c1OC (configuration not stated),2,1,-1,2,4,13*
CCc1ccc(-c2nc(CS(=O)CC(=O)O)c(C)o2)cc1 (configuration not stated),-2,14,0,1,2,12*
O=C(NCc1csc(-c2cccs2)n1)c1ccccc1,2,4,-1,0,1,2
CCOc1ccc2nc(NS(=O)(=O)c3ccc(NC(C)=O)cc3)sc2c1,0,1,-1,0,-1,-1
Nc1c2c(nc3sc4c(c13)CCCC4)CCCCCC2,0,49*,0,0,0,3
COc1ccccc1NC(=O)C/C(C)=N/NC(=O)COc1c(Br)cc(Br)cc1OC,3,10,-2,4.2*,-1,1
O=C(NC(=S)NCc1cccnc1)c1cccc2ccccc12,6.1*,14,0,0,4,2
CCSc1ncc(/C=N/Nc2ccc(F)cc2)n1C,1,77*,0,2,2,-1
O=c1c2c3c(sc2nc(NCCOCCO)n1Cc1ccco1)CCCCC3,2,3,-1,0,-3,-2
Cc1ccc(NC(=O)C2=NNC(=O)CC2)cc1F,2,1,-1,1,0,4
O=C(Nc1ccc2c(c1)oc1ccccc12)C1CC1,2,74*,1,2,5,9
Cn1nc(-c2ccccc2)cc1NC(=O)Nc1ccc(F)cc1,1,6,-1,0,1,0
CCOC(=O)C1(Cc2cccc(OC)c2)CCN(Cc2cccc(OC)c2OC)CC1,-1,2,-2,-1,-2,-1
COc1ccc2cc(C#N)c(Cl)nc2c1,/,2,-2,0,1,5
